Measurements as given in PubChem BioAssay.
Values without a mark were called inactive. Activity calls are given as the source filed them.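 How the source made its calls, unless noted: active means inhibition above 50%; inactive means the rest.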

Assay: antimalarial activity against Dd2 strain (AID 2302;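 active means growth inhibition above 50% at the single 2 µM test dose, taken to imply half-maximal potency below 2 µM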;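 further: 0% = DMSO untreated growth and 100% = chloroquine plus artemisinin killed control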)
Settings: P. falciparum Dd2 in RBCs, LDH growth readout, 72 h; at 2 µM; hits give high values

**Q.** Which growth inhibition does the source give for `O=C1COc2ccc3ccccc3c21` here?
**A.** 3%

**Q.** For `Cc1cccc2[nH]c(-c3cccc(-c4cccc(CNCC5CCCO5)c4)c3)nc12` (stereo not given), which growth inhibition is on record?
**A.** 99% (active)

**Q.** For `CCCCCCN1CCC(CNCc2cccc([N+](=O)[O-])c2)CC1`, which growth inhibition is on record?
**A.** 15%

**Q.** With `O=C(NCCc1ccccc1)[C@H](Cc1ccccc1)Nc1ccnc(NCC2CCCCC2)n1` as the compound, how does the growth inhibition read?
**A.** 53% (active)

**Q.** For `CCOC(=O)c1cn(CC)c2cc(N(C)CCc3ccc(OC)c(OC)c3)c(F)cc2c1=O`, which growth inhibition is on record?
**A.** 96% (active)

**Q.** Which growth inhibition does the source give for `O=C(Nc1cccc(CN2CCCN(Cc3cccc(Cl)c3)CC2)c1)c1ccc(-c2ccccc2)cc1` here?
**A.** 14%

**Q.** For `C=CCC(C(=O)Nc1ccnc2ccc(OC)cc12)C1CCN(CCCCCCC)CC1` (stereo not given), which growth inhibition is on record?
**A.** 84% (active)

**Q.** For `O=C(C=Cc1ccc(Cl)c(Cl)c1)NCCCCCN1CCC(CCNC(=O)c2ccc3c(c2)OCO3)CC1`, which growth inhibition is on record?
**A.** 2%

**Q.** Which growth inhibition does the source give for `COc1cc2ncnc(Nc3ccc4nc(Cc5ccccc5)[nH]c4c3)c2cc1OC` here?
**A.** 28%

**Q.** For `COc1ccc(-n2nc(C(=O)NCc3ccccc3OC)c3ccccc3c2=O)cc1`, which growth inhibition is on record?
**A.** 94% (active)

**Q.** With `CCc1ccccc1OCCCON1C(N)=NC(N)=NC1(C)C` as the compound, how does the growth inhibition read?
**A.** 97% (active)

**Q.** Which growth inhibition does the source give for `CC(C)c1cc2c(ccc3nc(N)nc(N)c32)[nH]1` here?
**A.** 4%

**Q.** With `Cc1cc(N2CCCCC2)nc2ccc(NC(=O)c3cncc(Br)c3)cc12` as the compound, how does the growth inhibition read?
**A.** 86% (active)

**Q.** For `CC1CCN(CCNC(=O)c2ccc3c(=O)n(Cc4ccc(Cl)cc4)c(=S)[nH]c3c2)CC1`, which growth inhibition is on record?
**A.** 75% (active)

**Q.** Which growth inhibition does the source give for `CCC[C@@H]([C@@H](CC(C)C)C(=O)N[C@H](C(=O)Nc1nccs1)C(C)(C)SCCNC(=O)OCC)N(O)C=O` here?
**A.** 97% (active)

**Q.** With `COc1ccc(NC(=O)N2CCc3ccc(OCCN(C(C)C)C(C)C)cc32)cc1C(F)(F)F` as the compound, how does the growth inhibition read?
**A.** 6%

**Q.** Which growth inhibition does the source give for `c1ccc2nc(NCCCCCCCCNc3ccc4ccccc4n3)ccc2c1` here?
**A.** 37%

**Q.** For `O=C(Nc1cccc(-c2cccc(-c3nc4ccc(F)cc4[nH]3)c2)c1)Nc1ccc(F)c(F)c1F`, which growth inhibition is on record?
**A.** 100% (active)

**Q.** With `Cc1ccc(C2=NNC3(S2)C(=O)N(C)c2ccccc23)cc1` (stereo not given) as the compound, how does the growth inhibition read?
**A.** 12%

**Q.** For `Cc1c(N)ccc2[nH]c(-c3ccc(N)cc3)nc12`, which growth inhibition is on record?
**A.** 40%

**Q.** With `Fc1cccc(Nc2nc(NCc3ccc(Cl)c(Cl)c3)nc(Nc3cccc(F)c3)n2)c1` as the compound, how does the growth inhibition read?
**A.** 7%

**Q.** With `CC1(C)N=C(NC(=O)c2ccc([N+](=O)[O-])cc2)N=C(N)N1OCc1ccc2ccccc2c1` as the compound, how does the growth inhibition read?
**A.** 78% (active)

**Q.** Which growth inhibition does the source give for `O=[N+]([O-])c1cccc(C=NNc2ccnc3cc(F)ccc23)c1` here?
**A.** 100% (active)

**Q.** With `CC(C)OC(=O)c1ccccc1S(N)(=O)=O` as the compound, how does the growth inhibition read?
**A.** -2%

**Q.** For `COc1ccc(CC(=O)NC2CCN(c3ccnc4cc(Cl)ccc34)C2)cc1` (stereo not given), which growth inhibition is on record?
**A.** 88% (active)

**Q.** Which growth inhibition does the source give for `Cc1nc2nc(N)nc(N)c2c(C)c1Cc1ccc(C#N)cc1` here?
**A.** 4%

**Q.** Which growth inhibition does the source give for `COc1ccc(S(=O)(=O)N2CCC3(CC2)OCC(=O)NC3c2ccc(Cl)c(Cl)c2)cc1` (stereo not given) here?
**A.** 44%

**Q.** For `COC(=O)c1ccc(OCC(C)NCC(O)c2cccc(C(F)(F)F)c2)cc1` (stereo not given), which growth inhibition is on record?
**A.** 81% (active)

**Q.** For `COc1ccc2nccc([C@@H](O)CN3CCC(NC(=O)/C=C/c4ccc5ccccc5n4)CC3)c2c1`, which growth inhibition is on record?
**A.** 9%

**Q.** Which growth inhibition does the source give for `COc1ccc2nccc([C@@H](O)CN3CCC(NCCNc4ccccn4)CC3)c2c1` here?
**A.** 14%

**Q.** Which growth inhibition does the source give for `CS(=O)(=O)c1ccc(CCNCc2ccc(-c3ccc(CN(C(=O)C4CC(=O)c5ccccc54)C4Cc5ccccc5C4)cc3)nc2)cc1` (stereo not given) here?
**A.** 21%

**Q.** Which growth inhibition does the source give for `Cc1c(C)c2c(c(C)c1O)CC[C@@](C)(C(=O)N1CCC(CCN3CCC(c4c[nH]c5ccccc45)CC3)CC1)O2` here?
**A.** 91% (active)

**Q.** For `Cc1noc(C)c1S(=O)(=O)N(C)Cc1ccc(-c2ccc(Cl)cc2)o1`, which growth inhibition is on record?
**A.** 100% (active)

**Q.** With `CCC(C)(CC)C(=O)n1ncc2c3c(N)nc(N)nc3ccc21` as the compound, how does the growth inhibition read?
**A.** 6%

**Q.** Which growth inhibition does the source give for `Clc1ncccc1-c1nc(NCCC(c2ccccc2)c2ccccc2)no1` here?
**A.** 82% (active)

**Q.** For `CCCCCCN1CCCN(Cc2ccc(C(=O)Nc3cccc(CC)c3)cc2)CC1`, which growth inhibition is on record?
**A.** 54% (active)

**Q.** For `Cc1ccc(NC(=S)N2CCCN(CCCCCNC(=O)/C=C/c3ccc(Cl)c(Cl)c3)CC2)cc1Cl`, which growth inhibition is on record?
**A.** 5%

**Q.** For `CCOc1cc(C(=O)NCc2cc(Cl)cc(Cl)c2)ccc1-c1nc2ccc(Cl)cc2[nH]1`, which growth inhibition is on record?
**A.** 5%

**Q.** For `COc1cc(C(F)(F)F)cc2[nH]c(CNCCCNc3nc4ccccc4[nH]3)cc12`, which growth inhibition is on record?
**A.** 2%

**Q.** Which growth inhibition does the source give for `NC1=Nc2ccc(Cl)cc2C1(O)c1ccccc1` (stereo not given) here?
**A.** 51% (active)

Assay: HepG2 cytotoxicity, primary screen, cytotoxicity control for P. falciparum antimalarial project, cell-based, ATP luminescence (AID 2303);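 further: 0% = DMSO wells and 100% = digitonin-killed cells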
Settings: HepG2 viability, 24-48 h, at 10 µM, hits give high values

**Q.** Which inhibition does the source give for `O=C1COc2ccc3ccccc3c21` here?
**A.** -3%

**Q.** For `Cc1cccc2[nH]c(-c3cccc(-c4cccc(CNCC5CCCO5)c4)c3)nc12` (stereo not given), which inhibition is on record?
**A.** 26%

**Q.** With `CCCCCCN1CCC(CNCc2cccc([N+](=O)[O-])c2)CC1` as the compound, how does the inhibition read?
**A.** 16%

**Q.** With `O=C(NCCc1ccccc1)[C@H](Cc1ccccc1)Nc1ccnc(NCC2CCCCC2)n1` as the compound, how does the inhibition read?
**A.** 11%

**Q.** Which inhibition does the source give for `CCOC(=O)c1cn(CC)c2cc(N(C)CCc3ccc(OC)c(OC)c3)c(F)cc2c1=O` here?
**A.** 9%

**Q.** With `O=C(Nc1cccc(CN2CCCN(Cc3cccc(Cl)c3)CC2)c1)c1ccc(-c2ccccc2)cc1` as the compound, how does the inhibition read?
**A.** 44%

**Q.** With `C=CCC(C(=O)Nc1ccnc2ccc(OC)cc12)C1CCN(CCCCCCC)CC1` (stereo not given) as the compound, how does the inhibition read?
**A.** 20%

**Q.** For `O=C(C=Cc1ccc(Cl)c(Cl)c1)NCCCCCN1CCC(CCNC(=O)c2ccc3c(c2)OCO3)CC1`, which inhibition is on record?
**A.** 35%

**Q.** Which inhibition does the source give for `COc1cc2ncnc(Nc3ccc4nc(Cc5ccccc5)[nH]c4c3)c2cc1OC` here?
**A.** -9%

**Q.** For `COc1ccc(-n2nc(C(=O)NCc3ccccc3OC)c3ccccc3c2=O)cc1`, which inhibition is on record?
**A.** 2%

**Q.** For `CCc1ccccc1OCCCON1C(N)=NC(N)=NC1(C)C`, which inhibition is on record?
**A.** 77% (active)

**Q.** For `CC(C)c1cc2c(ccc3nc(N)nc(N)c32)[nH]1`, which inhibition is on record?
**A.** 49%

**Q.** For `Cc1cc(N2CCCCC2)nc2ccc(NC(=O)c3cncc(Br)c3)cc12`, which inhibition is on record?
**A.** -3%

**Q.** For `CC1CCN(CCNC(=O)c2ccc3c(=O)n(Cc4ccc(Cl)cc4)c(=S)[nH]c3c2)CC1`, which inhibition is on record?
**A.** 6%

**Q.** With `CCC[C@@H]([C@@H](CC(C)C)C(=O)N[C@H](C(=O)Nc1nccs1)C(C)(C)SCCNC(=O)OCC)N(O)C=O` as the compound, how does the inhibition read?
**A.** -8%

**Q.** With `COc1ccc(NC(=O)N2CCc3ccc(OCCN(C(C)C)C(C)C)cc32)cc1C(F)(F)F` as the compound, how does the inhibition read?
**A.** -1%

**Q.** Which inhibition does the source give for `c1ccc2nc(NCCCCCCCCNc3ccc4ccccc4n3)ccc2c1` here?
**A.** 52% (active)

**Q.** With `O=C(Nc1cccc(-c2cccc(-c3nc4ccc(F)cc4[nH]3)c2)c1)Nc1ccc(F)c(F)c1F` as the compound, how does the inhibition read?
**A.** 83% (active)

**Q.** Which inhibition does the source give for `Cc1ccc(C2=NNC3(S2)C(=O)N(C)c2ccccc23)cc1` (stereo not given) here?
**A.** 36%

**Q.** For `Cc1c(N)ccc2[nH]c(-c3ccc(N)cc3)nc12`, which inhibition is on record?
**A.** 0%

**Q.** For `Fc1cccc(Nc2nc(NCc3ccc(Cl)c(Cl)c3)nc(Nc3cccc(F)c3)n2)c1`, which inhibition is on record?
**A.** -5%

**Q.** With `CC1(C)N=C(NC(=O)c2ccc([N+](=O)[O-])cc2)N=C(N)N1OCc1ccc2ccccc2c1` as the compound, how does the inhibition read?
**A.** 64% (active)

**Q.** For `O=[N+]([O-])c1cccc(C=NNc2ccnc3cc(F)ccc23)c1`, which inhibition is on record?
**A.** 4%

**Q.** Which inhibition does the source give for `CC(C)OC(=O)c1ccccc1S(N)(=O)=O` here?
**A.** -6%

**Q.** With `COc1ccc(CC(=O)NC2CCN(c3ccnc4cc(Cl)ccc34)C2)cc1` (stereo not given) as the compound, how does the inhibition read?
**A.** -1%

**Q.** Which inhibition does the source give for `Cc1nc2nc(N)nc(N)c2c(C)c1Cc1ccc(C#N)cc1` here?
**A.** 69% (active)

**Q.** Which inhibition does the source give for `COc1ccc(S(=O)(=O)N2CCC3(CC2)OCC(=O)NC3c2ccc(Cl)c(Cl)c2)cc1` (stereo not given) here?
**A.** -4%

**Q.** With `COC(=O)c1ccc(OCC(C)NCC(O)c2cccc(C(F)(F)F)c2)cc1` (stereo not given) as the compound, how does the inhibition read?
**A.** 6%

**Q.** With `COc1ccc2nccc([C@@H](O)CN3CCC(NC(=O)/C=C/c4ccc5ccccc5n4)CC3)c2c1` as the compound, how does the inhibition read?
**A.** 12%

**Q.** With `COc1ccc2nccc([C@@H](O)CN3CCC(NCCNc4ccccn4)CC3)c2c1` as the compound, how does the inhibition read?
**A.** 18%

**Q.** With `CS(=O)(=O)c1ccc(CCNCc2ccc(-c3ccc(CN(C(=O)C4CC(=O)c5ccccc54)C4Cc5ccccc5C4)cc3)nc2)cc1` (stereo not given) as the compound, how does the inhibition read?
**A.** 5%

**Q.** For `Cc1c(C)c2c(c(C)c1O)CC[C@@](C)(C(=O)N1CCC(CCN3CCC(c4c[nH]c5ccccc45)CC3)CC1)O2`, which inhibition is on record?
**A.** 37%

**Q.** With `Cc1noc(C)c1S(=O)(=O)N(C)Cc1ccc(-c2ccc(Cl)cc2)o1` as the compound, how does the inhibition read?
**A.** 10%

**Q.** For `CCC(C)(CC)C(=O)n1ncc2c3c(N)nc(N)nc3ccc21`, which inhibition is on record?
**A.** 73% (active)

**Q.** For `Clc1ncccc1-c1nc(NCCC(c2ccccc2)c2ccccc2)no1`, which inhibition is on record?
**A.** 12%

**Q.** Which inhibition does the source give for `CCCCCCN1CCCN(Cc2ccc(C(=O)Nc3cccc(CC)c3)cc2)CC1` here?
**A.** 31%

**Q.** For `Cc1ccc(NC(=S)N2CCCN(CCCCCNC(=O)/C=C/c3ccc(Cl)c(Cl)c3)CC2)cc1Cl`, which inhibition is on record?
**A.** 14%

**Q.** Which inhibition does the source give for `CCOc1cc(C(=O)NCc2cc(Cl)cc(Cl)c2)ccc1-c1nc2ccc(Cl)cc2[nH]1` here?
**A.** 1%

**Q.** With `COc1cc(C(F)(F)F)cc2[nH]c(CNCCCNc3nc4ccccc4[nH]3)cc12` as the compound, how does the inhibition read?
**A.** 59% (active)

**Q.** For `NC1=Nc2ccc(Cl)cc2C1(O)c1ccccc1` (stereo not given), which inhibition is on record?
**A.** -3%
